Measurements as given in PubChem BioAssay.
The source made the active and inactive calls.

Tests used:
[1] = optical density shifts of acrAB sulA E. coli – strain DRC41, OD650, 48 h, E. coli filamentation inducer project, primary screen (AID 1152); conditions: higher = more signal, called active from +8 up or from −8 down;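 note: E. coli MC1000 strain DRC41 lacking acrAB efflux pump and sulA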
[2] = probe aLefty1 binding on compound microarray – biochemical, small-molecule microarray, 635/667 nm fluorescence, primary screen (AID 1153); conditions: higher = more signal;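 note: score merges spot fluorescence with signal-to-noise ratio from the scanned slide images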
[3] = plasmodial surface anion channel blockers, osmotic lysis – cell-based, P. falciparum Indochina, OD700, 1 h, primary screen (AID 1154); conditions: P. falciparum Indochina infected RBC osmotic lysis, higher = more signal, called active from +8 up or from −8 down
[4] = plasmodial surface anion channel blockers, osmotic lysis – cell-based, P. falciparum Indochina, OD700, 2 h, primary screen (AID 1155);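 note: lysis reports solute entry through the parasite surface anion channel PSAC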; conditions: P. falciparum Indochina infected erythrocytes, higher = more signal, called active from +8 up or from −8 down
[5] = changes in parasitized red cell lysis, either direction – P. falciparum Indochina, OD700, 3 h, PSAC antagonist project, primary screen (AID 1156); conditions: P. falciparum-infected erythrocytes, osmotic lysis, higher = more signal, called active from +8 up or from −8 down
[6] = plasmodial surface anion channel blockers, osmotic lysis – cell-based, P. falciparum Indochina, OD700, 18 h, primary screen (AID 1157); conditions: P. falciparum Indochina infected erythrocytes, osmotic lysis OD700, 18 h; higher = more signal, called active from +8 up or from −8 down
[7] = S6 kinase pathway phospho-S6 level changes – cell-based, A549, cytoblot, luminescence, serum-stimulated, primary screen (AID 1158); conditions: 5 h, higher = more signal;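 note: serum-stimulated A549 lung adenocarcinoma cells; signal is phosphorylated S6 detected by cytoblot immunostaining with HRP secondary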
[8] = biological target: NADPH oxidase 2 (Homo sapiens) (UniProt P04839); experiment: compounds shifting NOX2 Amplex Red fluorescence – cell-based, HEK293-NOX2, PMA-stimulated, NOX inhibitor project, primary screen (AID 1159); conditions: 45 min, higher = more signal, called active from +8 up or from −8 down; note: test concentration not given here
NADPH oxidase 2 (Homo sapiens), sequence (P04839 whole entry, looked up): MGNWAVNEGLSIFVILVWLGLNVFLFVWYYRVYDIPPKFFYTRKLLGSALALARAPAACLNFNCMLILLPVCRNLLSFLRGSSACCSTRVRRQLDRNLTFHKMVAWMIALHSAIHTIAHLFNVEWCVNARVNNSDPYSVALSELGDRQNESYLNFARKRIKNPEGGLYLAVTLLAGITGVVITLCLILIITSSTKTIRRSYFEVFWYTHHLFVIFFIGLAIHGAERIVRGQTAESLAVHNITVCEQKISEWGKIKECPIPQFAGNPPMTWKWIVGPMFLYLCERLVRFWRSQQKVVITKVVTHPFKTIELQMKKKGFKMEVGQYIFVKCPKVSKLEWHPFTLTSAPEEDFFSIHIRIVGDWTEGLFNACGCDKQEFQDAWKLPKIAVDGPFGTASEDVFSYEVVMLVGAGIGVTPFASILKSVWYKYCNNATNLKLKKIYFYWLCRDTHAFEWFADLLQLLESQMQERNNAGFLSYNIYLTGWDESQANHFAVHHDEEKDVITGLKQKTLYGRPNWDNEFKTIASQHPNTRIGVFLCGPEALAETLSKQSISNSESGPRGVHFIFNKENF

[9] = biological target: NADPH oxidase 4 (Homo sapiens) (UniProt Q9NPH5); experiment: compounds shifting NOX4 Amplex Red fluorescence – cell-based, HEK293-NOX4, tetracycline-induced, NOX inhibitor project, primary screen (AID 1160); conditions: HEK293-NOX4, Amplex Red H2O2 fluorescence, 45 min; higher = more signal, called active from +8 up or from −8 down
NADPH oxidase 4 (Homo sapiens), sequence (Q9NPH5 whole entry, looked up): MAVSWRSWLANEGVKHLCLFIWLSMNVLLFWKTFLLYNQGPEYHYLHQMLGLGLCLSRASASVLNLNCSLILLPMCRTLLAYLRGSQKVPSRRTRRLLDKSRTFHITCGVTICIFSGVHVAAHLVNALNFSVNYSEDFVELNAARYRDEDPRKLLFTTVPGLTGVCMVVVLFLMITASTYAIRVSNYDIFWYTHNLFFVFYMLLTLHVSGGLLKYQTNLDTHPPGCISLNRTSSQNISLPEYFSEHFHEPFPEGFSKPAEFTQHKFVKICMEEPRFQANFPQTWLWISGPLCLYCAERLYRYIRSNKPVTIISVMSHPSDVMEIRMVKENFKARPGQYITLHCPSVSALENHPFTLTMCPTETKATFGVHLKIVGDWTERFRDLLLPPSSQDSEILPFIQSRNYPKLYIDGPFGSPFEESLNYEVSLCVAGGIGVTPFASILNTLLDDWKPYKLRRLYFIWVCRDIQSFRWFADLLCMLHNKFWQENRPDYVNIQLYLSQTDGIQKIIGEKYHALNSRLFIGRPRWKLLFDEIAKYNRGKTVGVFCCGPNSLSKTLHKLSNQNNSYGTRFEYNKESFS

[10] = biological target: NADPH oxidase 5 (Homo sapiens) (UniProt Q96PH1); experiment: compounds shifting NOX5 Amplex Red fluorescence – cell-based, HEK293-NOX5, NOX inhibitor project, primary screen (AID 1161); conditions: HEK293-NOX5, ionomycin, 45 min, higher = more signal
NADPH oxidase 5 (Homo sapiens), sequence (Q96PH1 whole entry, looked up): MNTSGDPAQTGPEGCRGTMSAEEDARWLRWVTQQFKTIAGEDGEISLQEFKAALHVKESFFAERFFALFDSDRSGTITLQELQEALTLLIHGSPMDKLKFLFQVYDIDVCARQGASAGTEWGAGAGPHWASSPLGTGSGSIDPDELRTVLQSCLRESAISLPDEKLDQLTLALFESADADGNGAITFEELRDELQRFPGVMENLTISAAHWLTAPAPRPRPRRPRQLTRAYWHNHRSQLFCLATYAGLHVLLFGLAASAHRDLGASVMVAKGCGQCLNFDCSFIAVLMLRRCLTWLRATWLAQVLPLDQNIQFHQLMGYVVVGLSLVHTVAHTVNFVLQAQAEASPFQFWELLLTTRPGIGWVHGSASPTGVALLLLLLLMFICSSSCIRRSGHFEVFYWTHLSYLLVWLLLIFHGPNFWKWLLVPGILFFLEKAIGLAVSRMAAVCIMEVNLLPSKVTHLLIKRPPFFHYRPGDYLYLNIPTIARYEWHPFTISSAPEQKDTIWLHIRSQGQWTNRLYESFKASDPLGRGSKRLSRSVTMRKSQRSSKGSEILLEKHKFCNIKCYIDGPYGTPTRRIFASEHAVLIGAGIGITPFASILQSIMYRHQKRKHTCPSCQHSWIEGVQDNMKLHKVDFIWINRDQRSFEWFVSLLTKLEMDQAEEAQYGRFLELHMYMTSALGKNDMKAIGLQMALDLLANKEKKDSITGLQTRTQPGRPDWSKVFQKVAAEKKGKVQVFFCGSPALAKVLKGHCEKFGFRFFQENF

[11] = compound effects on lung adenocarcinoma cell viability – A549, calcein-AM fluorescence, 48 h, basal, profiling panel (AID 1162); conditions: higher = more signal; note: test concentration not given here
[12] = compound effects on differentiated 3T3-L1 adipocyte viability – cell-based, 3T3-L1 adipocytes, calcein-AM fluorescence, 48 h, basal, profiling panel (AID 1163); conditions: 3T3-L1 adipocytes viability, higher = more signal; note: test concentration not given here
[13] = compound effects on hepatocellular carcinoma cell viability – HepG2, calcein-AM fluorescence, 48 h, basal, profiling panel (AID 1164); conditions: higher = more signal; note: test concentration not given here
[14] = compound effects on multiple myeloma cell viability – MM1S, calcein-AM fluorescence, 48 h, basal, profiling panel (AID 1165); conditions: higher = more signal; note: test concentration not given here
[15] = calcein-AM signal in unstimulated myeloma cells – cell-based, calcein-AM fluorescence, 48 h, PK04 Diversity Set, profiling panel (AID 1166); conditions: RPMI8226 myeloma viability, higher = more signal;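 note: cells grown under basal conditions without added stimulus; test concentration not given here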
[16] = JC-1 mitochondrial signal, unstimulated HepG2 cells – cell-based, JC-1 fluorescence, 24 h, 100 nL compound, profiling panel (AID 1167); conditions: HepG2 mitochondrial potential, higher = more signal; note: test concentration not given here
[17] = JC-1 mitochondrial signal, unstimulated adipocytes – cell-based, JC-1 fluorescence, 3T3-L1 adipocytes, 24 h, 100 nL compound, profiling panel (AID 1168); conditions: JC-1 mitochondrial fluorescence, higher = more signal, called active from +8 up or from −8 down; note: test concentration not given here
[18] = JC-1 mitochondrial signal, unstimulated myeloma cells – cell-based, JC-1 fluorescence, RPMI8226, 24 h, 100 nL compound, profiling panel (AID 1169); conditions: JC-1 mitochondrial potential fluorescence, higher = more signal; note: test concentration not given here
[19] = JC-1 mitochondrial signal, unstimulated MM1S myeloma – cell-based, JC-1 fluorescence, 24 h, 100 nL compound, profiling panel (AID 1170); conditions: MM1S mitochondrial potential, higher = more signal; note: test concentration not given here
[20] = resazurin metabolic signal in A549 cells – cell-based, resazurin fluorescence, 24 h, PK04 Diversity Set, profiling panel (AID 1171); conditions: A549 viability, higher = more signal, called active from +8 up or from −8 down; note: test concentration not given here

Compound | z-score [1] | composite z-score [2] | z-score [3] | z-score [4] | z-score [5] | z-score [6] | z-score [7] | z-score [8] | z-score [9] | z-score [10] | z-score [11] | z-score [12] | z-score [13] | z-score [14] | z-score [15] | z-score [16] | z-score [17] | z-score [18] | z-score [19] | z-score [20]
C=CCN1C(=O)[C@@]2(O[C@@H](CCO)[C@H]([Si](C)(C)c3ccc(OC)cc3)[C@H]2C)c2cc(N3C(=O)COc4ccccc43)ccc21 | -0.37 (inactive) | 0.0012 | 24.5 (active) | 11.4 (active) | -0.122 (inactive) | 2.68 (inactive) | 0.175 | -0.548 (inactive) | -0.111 (inactive) | 0.0948 | -3.41 | -0.967 | -4.72 | -2.74 | -4.33 | -2.17 | 2.78 (inactive) | -1.01 | -2.24 | -5.02 (inactive)
COc1ccccc1CN1C(=O)c2ccccc2[C@](Cc2ccccc2I)(C(=O)NCc2ccccc2)[C@@H]1c1ccc(CO)cc1 | -0.0738 (inactive) | 0.183 | 2.14 (inactive) | -0.0098 (inactive) | 0.826 (inactive) | -0.308 (inactive) | -0.266 | 0.102 (inactive) | 0.377 (inactive) | 1.34 | 0.049 | 0.218 | -0.733 | -0.325 | -1.92 | 0.37 | 0.368 (inactive) | -0.0456 | -0.318 | -0.5 (inactive)
O=C1c2ccccc2[C@](Cc2ccccc2I)(C(=O)O)[C@H](c2ccc(CO)cc2)N1Cc1ccccc1C(F)(F)F | -0.0668 (inactive) | 0.215 | 3.59 (inactive) | 1.01 (inactive) | 0.737 (inactive) | 0.915 (inactive) | -0.419 | 1.66 (inactive) | -0.832 (inactive) | -0.533 | -0.26 | -0.24 | 0.458 | -1.58 | -2.58 | -0.51 | -0.476 (inactive) | -0.832 | -0.478 | 0.427 (inactive)
Cc1ccc(S[C@]2(C(=O)NCCN3CCOCC3)CC(=O)N(C3CCCCC3)[C@@H]2c2ccc(CO)cc2)cc1 | -0.288 (inactive) | 0.136 | 1.47 (inactive) | 0.502 (inactive) | 0.512 (inactive) | 0.377 (inactive) | -0.667 | 0.444 (inactive) | 1 (inactive) | 0.923 | 2.25 | 0.486 | 0.555 | 0.309 | -0.65 | -0.0786 | -0.281 (inactive) | 0.698 | 0.485 | 1.51 (inactive)
CN1C(=O)C2C=CC(C(O)c3ccccc3)N(NC(=O)OC(C)(C)C)C2C1=O (stereo not given) | -1.18 (inactive) | 0.199 | -0.0278 (inactive) | 0.519 (inactive) | 0.303 (inactive) | 1.25 (inactive) | -1.04 | -1.08 (inactive) | -0.302 (inactive) | -1.87 | -1.66 | 0.103 | -0.983 | -0.965 | -0.386 | -1.22 | -0.0572 (inactive) | -0.306 | 0.32 | -0.449 (inactive)
CN(C)CCCC[C@@H]1NC(=O)[C@H]2C[C@@H](C(=O)NCCCCCNC(=O)CS)[C@@H](c3ccc(O)cc3)N2C1=O | 0.445 (inactive) | -0.0196 | 0.93 (inactive) | 0.683 (inactive) | -0.988 (inactive) | 0.153 (inactive) | -0.0137 | 0.394 (inactive) | -0.265 (inactive) | 0.877 | -0.294 | -0.478 | -0.0888 | 0.201 | -0.285 | 1.68 | -0.143 (inactive) | -0.319 | 0.543 | -0.358 (inactive)
COc1ccc(C#Cc2ccc3c(c2)[C@]2(C(=O)N3)[C@H](c3ccc(OCCO)cc3)N3[C@H](c4ccccc4)[C@H](c4ccccc4)OC(=O)[C@H]3[C@@H]2C(=O)Nc2nc3ccccc3s2)cc1 | 1.84 (inactive) | 0.547 | 2.24 (inactive) | 2.11 (inactive) | 2.04 (inactive) | 1.94 (inactive) | 0.418 | 1.7 (inactive) | 0.74 (inactive) | 0.177 | 1.47 | 0.292 | 0.891 | -1.69 | -1.37 | -2.95 | 6.28 (inactive) | -1.3 | -1.71 | -1.23 (inactive)
C=C[C@H](OC)[C@@H](OC(=O)Nc1ccc(SC)cc1)c1ccc(OCCO)cc1 | -0.356 (inactive) | -0.101 | 26 (active) | 15.7 (active) | 2.51 (inactive) | 1.82 (inactive) | 0.306 | 0.228 (inactive) | 0.103 (inactive) | 0.99 | -0.13 | 0.559 | 0.0758 | -0.164 | 0.609 | -2.55 | 0.734 (inactive) | -0.0748 | -0.887 | -0.139 (inactive)
